Source: PubChem
D1 ag: Allosteric Agonists of the Human D1 Dopamine Receptor: qHTS | 360,000 compounds, 1% hits | HEK293 T-REx D1 cells, calcium flux, agonist mode | activation, % at 2 µM | AID 504660, 2011 | D(1A) dopamine receptor (Homo sapiens), P21728; note: 0% is about no effect
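Agonism was scored from calcium flux recorded over 180 s (1 read/s) after pintool compound addition, following a 10-cycle baseline. Cells were inducible force-coupled HEK293 TREx D1, plated overnight at 30 C and loaded with no-wash calcium dye.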
D1 potentiator: Potentiators of Human D1 Dopamine Receptor: qHTS. D(1A) dopamine receptor (Homo sapiens), P21728. potentiation, % at 10 µM. HEK293 TREx D1 cells, calcium flux, dopamine EC20 potentiation. 360,000 compounds, 0.036% hits. AID 504651, 2011; in the data active = potentiation above about 30%; note: 0% is about no effect
D1 antag: Antagonist of Human D 1 Dopamine Receptor: qHTS. activity change, negative = inhibition, % at 10 µM. HEK293 TREx D1 cells, calcium flux, dopamine EC80; stronger effect = lower value. 360,000 compounds, 3.2% hits; in the data active = activity change below about -30%; note: % is set by controls: 0 for no effect and ±100 for the full control effect
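Tetracycline-induced HEK293 T-REx cells with force-coupled D1 receptor were loaded with a no-wash calcium dye. Compound was added after a 10 s baseline and read kinetically for 180 s; EC80 dopamine was then added and calcium flux followed another 180 s.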
TRHR enhancer: qHTS for Small Molecule Agonists and Allosteric Enhancers of Human TRH Receptor: Primary Screen for Enhancers; AID 493056, 2011; 360,000 compounds, 0.66% hits; enhancement, % at 2 µM; TRHR cells, fluo-8 calcium fluorescence, EC20 TRH enhancement; in the data active = enhancement above about 30%; note: 0% is about no effect
Target sequence (P34981 whole entry, looked up): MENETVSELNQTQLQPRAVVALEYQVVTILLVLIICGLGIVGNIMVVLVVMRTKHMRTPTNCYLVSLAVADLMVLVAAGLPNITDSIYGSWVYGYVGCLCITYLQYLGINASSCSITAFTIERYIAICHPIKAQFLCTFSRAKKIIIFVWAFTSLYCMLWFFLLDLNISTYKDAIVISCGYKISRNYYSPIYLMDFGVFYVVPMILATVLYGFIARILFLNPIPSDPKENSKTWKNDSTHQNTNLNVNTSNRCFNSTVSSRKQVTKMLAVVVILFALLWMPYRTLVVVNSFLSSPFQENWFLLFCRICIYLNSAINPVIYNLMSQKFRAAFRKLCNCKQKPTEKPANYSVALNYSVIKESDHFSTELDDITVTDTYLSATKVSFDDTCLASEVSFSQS
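TRHR-expressing cells loaded with fluo-8 calcium dye were read kinetically (ex 480/em 530) during compound addition, then stimulated with an EC20 of TRH (10 nM final). Enhancement of the Gq-mediated intracellular calcium response was scored.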
TRHR ag: qHTS for Small Molecule Agonists and Allosteric Enhancers of Human TRH Receptor: Primary Screen for Agonists; TRHR cells, calcium flux fluo-8, FDSS agonist mode; activation, % at 2 µM; Thyrotropin-releasing hormone receptor (Homo sapiens), P34981; 360,000 compounds, 0.18% hits; note: 0% is about no effect
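TRHR-expressing cells loaded with fluo-8 calcium dye; 23 nL library compound pin-transferred, kinetic FDSS fluorescence (Ex 480/Em 530) recorded about 180 s for agonist-induced calcium release, before a 10 nM TRH EC20 addition for potentiator mode.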
Numbers without * were called inactive; / = no result given. Only some compounds are listed: those with a hit (about 4.6% of all), similar ones and a draw of the others. Cut-off read from the data, not from the text of the source, unless noted: active = activation above about 30%; inactive = the rest.

SMILES	D1 ag	D1 potentiator	D1 antag	TRHR enhancer	TRHR ag
Cc1ccccc1CN1C(=O)C(O)(CC(=O)c2ccccc2)c2cc(Cl)ccc21 (stereo unspecified)	4	-3	-12	-5	0
CCOC(=O)c1cnc2ccc(OCC)cc2c1NCc1ccccc1	11	-11	-32*	5	0
CC1CCCN(Cc2c(O)ccc3c(=O)c(-c4ccc(Cl)cc4)c(C(F)(F)F)oc23)C1 (stereo unspecified)	1	2	-28	0	1
Cc1ccc(CSc2nc3c(c(=O)[nH]2)C(c2ccncc2)C2=C(CCCC2=O)N3)cc1 (stereo unspecified)	-3	-4	-48*	-1	0
Cn1c(=O)n(C)c2cc([N+](=O)[O-])c(N3CCN(C(=O)c4cccc(Cl)c4)CC3)cc21	4	-4	-14	38*	0
COc1cc2ccccc2cc1C(=O)N(CCN(C)C)c1nc2c(F)cc(F)cc2s1	1	-6	-36*	0	0
COc1ccccc1CNC(=O)c1cc(C)nc2ccccc12	1	-3	-31*	-1	0
CC(O)c1nc2ccccc2n1CC(=O)N1CCN(c2ccccc2)CC1 (stereo unspecified)	2	1	2	-1	1
COc1ccc(C2CCCN2CC(O)COc2ccccc2C(C)C)cc1 (stereo unspecified)	9	-5	-30*	13	1
CCC(C)[C@@H](C(=O)N1CCNCC1)n1cc(CCCN=C(N)N)nn1 (stereo partly specified)	1	9	-9	-7	0
CCCN(C(=O)c1cc(S(=O)(=O)N2CCCCCC2)ccc1OC)C1CCS(=O)(=O)C1 (stereo unspecified)	3	0	11	-1	0
CC1CC1C(=O)OCc1cc(=O)n2cc(Br)ccc2n1 (stereo unspecified)	2	9	-9	34*	0
Cc1ccc(N2C(=O)c3ccc(C(=O)Nc4cccnc4)cc3C2=O)c(C)c1	0	-3	0	9	0
COc1cccc(OCc2cc(=O)n3c(-c4ccccc4)csc3n2)c1	-2	2	-5	-13	-2
COc1ccc(C(=O)Nc2ccc3oc(-c4ccc(F)cc4Cl)nc3c2)cc1	0	-3	-38*	-7	0
COCCn1c(=N)c(S(=O)(=O)c2ccc(F)cc2)cc2c(=O)n3ccccc3nc21	-2	2	-5	4	0
c1cncc(-c2ccnc3ncnn23)c1	4	0	-3	33*	0
O=C(O)c1cc(S(=O)(=O)N2CCN(C(=O)c3ccco3)CC2)c(Cl)cc1Cl	7	/	-9	-4	0
Cc1ccc2c(c1)C(c1ccncc1)=NNC(c1ccc(F)cc1)=N2	0	-10	-39*	4	0
Cc1c(Cl)cccc1NC(=S)NCCc1ccc(C(F)(F)F)cc1	23	-7	-25	0	1
N=c1n(CC(=O)c2cccs2)c2ccccc2n1Cc1ccccc1	47*	-10	-22	-7	2
COc1ccc(C(C)=O)cc1Cn1nc(C)c([N+](=O)[O-])c1C	1	-4	-1	-6	0
COc1cc2c(=O)c(S(=O)(=O)c3ccccc3)cn(CC(=O)Nc3ccccc3C)c2cc1OC	1	-4	-14	-10	0
O=C(NC1=NCCS1)c1cccc(S(=O)(=O)N2CCc3ccccc32)c1	7	2	-1	-10	0
CCn1cc(/C=C/C(=O)Nc2c(C)nn(Cc3ccccc3)c2C)cn1	9	-2	1	35*	-2
SMILES	D1 ag	D1 potentiator	D1 antag	TRHR enhancer	TRHR ag
COc1ccc(N2C(=O)CC(Sc3nnc(-c4ccccc4)o3)C2=O)cc1 (stereo unspecified)	1	-5	-9	1	0
Cc1ccc(NC(=O)c2ccc(CNS(=O)(=O)c3ccc4c(c3)C(C)(C)C(=O)N4C)cc2)cc1F	7	-7	-5	28	1
COc1cccc(C2=NN(S(C)(=O)=O)C(c3cn(-c4ccccc4)nc3-c3cccs3)C2)c1 (stereo unspecified)	1	-2	-39*	21	2
O=C(NCCN1CCOCC1)C(=O)c1c[nH]c2ccccc12	2	1	-52*	2	0
COCCNc1c(-c2ccc(OC)c(OC)c2)nc2ccc(Cl)cn12	0	2	32	4	0
Cc1ccc(Nc2nnc(C3C(=O)N(C)C4(C)CC3c3cc(Br)ccc3O4)s2)cc1 (stereo unspecified)	36*	9	8	3	0
CC(C)C(=O)NNC(=O)c1csc(-c2cccs2)n1	1	-2	2	32*	-1
